According to PubChem BioAssay (NCI):
“And” between values parts separate entries of the source, which are not always exact repeats. Identical values can stand only once. The panel holds about 83,000 compounds, 20% with a hit somewhere; the sample as a whole holds those more often.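 Percent growth is the endpoint: 0 to 100 indicates growth inhibition (40 means 60% inhibition), 0 means no net growth, and negative values indicate cell death.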 The source made the active and inactive calls. The calls were made as follows: active = growth percent below 10; inactive = the rest.

system: HL-60(TB) leukemia; assay: NCI-60 one-dose screen, 48 h (100 = growth as untreated, 0 = no growth, -100 = all killed); conditions: 10 µM unless noted

Structure (SMILES) | growth
COC(=O)Nc1nc2ccc(Sc3ccccc3)cc2[nH]1 | -5.94% (active)
CN(C)CCC(=O)Nc1ccc(-n2cc(-c3cccc(NC(=S)Nc4cccc(-c5cn(-c6ccc(NC(=O)CCN(C)C)cc6)nn5)c4)c3)nn2)cc1 | 94% (inactive)
COc1ccc(C2NC(=O)C(C#N)c3c2sc2c(F)cccc32)cc1 (centres undefined) | 10.5% (inactive)
COc1cc(-c2ncn(/C=C\C(=O)OC(C)C)n2)cc(C(F)(F)F)c1 | 7.55% (active)
O=C(N/N=C/c1ccc(Cl)cc1Cl)c1ccccc1Nc1cccc(C(F)(F)F)c1 | 85.7% (inactive)
CC1CCN(S(=O)(=O)c2ccc(S(=O)(=O)N3CCCC(c4nc5c(nnn5Cc5cccc(Cl)c5)c(=O)[nH]4)C3)cc2)CC1 (centres undefined) | 16.1% (inactive)
COC(=O)CC[C@H](C)[C@H]1CC[C@H]2[C@@H]3CC[C@@H]4CC5(CC[C@]4(C)[C@H]3CC(=O)[C@]12C)Nc1ccccc1NC5=NC(C)(C)C (some centres undefined) | 43.6% (inactive)
COc1cc(C(=O)/C=C/c2c[nH]c3ccccc23)cc(OC)c1OC | -12% (active)
N#Cc1c(N)nc2c(nnn2-c2cccc(C(F)(F)F)c2)c1N | 95.2% (inactive)
CCCCCCCCCCCCCCCCC(C(=O)O)C(O)(CC(=O)O)C(=O)O (centres undefined) | 94.6% (inactive) and -8.25% (active)
CS(=O)(=O)Nc1ccc(Nc2c3ccccc3nc3cc([N+](=O)[O-])ccc23)cc1 | -8.01% (active)
CCNC(=S)NNC(=O)c1cc2ccc1CCc1ccc(cc1)CC2 | 100% (inactive)
COC(=O)C(Sc1ccc(Cl)cc1)C1SC(=S)N(Cc2ccccc2)C1=O (centres undefined) | 76.1% (inactive)
N=C1C(c2nc(-c3ccc(Br)cc3)cs2)=C(O)CN1Cc1cccnc1 | 72.4% (inactive)
O=S(=O)(Nc1cc(Br)c(O)c2ccccc12)c1ccc(F)cc1 | -26.9% (active)
Cn1cc(C(=O)c2nc(-c3c[nH]c4ccccc34)no2)c2cc(F)ccc21 | -6.73% (active)
COc1ccc(-c2ccc(-c3ccc(C(=N)N)c(F)c3)s2)cc1 | -79.4% (active)
Cc1ccc(-c2nc3nc(-c4ccccc4)nc(N4CCNCC4)c3o2)cc1 | -68.4% (active)
O=C(NC1C(O)OC(CO)C(O)C1O)NS(=O)(=O)c1ccc(Cl)cc1 (centres undefined) | 93.4% (inactive)
C#Cc1ccc(NC(=O)c2ccc(/C=C/C(=O)c3nccn3C)cc2)cc1 | -27.2% (active)

Structure (SMILES) | growth
COc1ccc(C2=NN(C(C)=O)C(c3cc(OC)c(OC)c(OC)c3)C2)cc1 (centres undefined) | 95.2% (inactive)
C[C@@H](NC(=O)[C@@H](CC(=O)N1CCC(N2CCCCC2)CC1)N1C(=O)[C@@H](N2C(=O)OC[C@@H]2c2ccccc2)[C@H]1/C=C/c1cccc(Cl)c1)c1ccccc1 | 66.3% (inactive)
C=CC(=O)Nc1cccc(-c2nc(SC)nc(Nc3ccccc3OC)c2C#N)c1 | 14.1% (inactive)
COc1ccc(C2C=C(c3ccc(Cl)c(Cl)c3)N=C3SC(C)=CN32)cc1OC (centres undefined) | 63.3% (inactive)
CN(C)CCCOc1ccc(OCCCN(C)C)c2c1C(=O)c1ccccc1C2=O | 5.97% (active)
Cn1cnc([N+](=O)[O-])c1Sc1ncn[nH]1 | 105% (inactive)
O=C(NCc1cccnc1)c1ccc([N+](=O)[O-])o1 | 9.68% (active)
CCOC(=O)c1cc(C(=O)c2cc(OC)c(OC)c(OC)c2)n2ccc(-c3ccncc3)cc12 | 65% (inactive)
CCNCc1ccncc1 | 95.8% (inactive)
Cc1nc2c(=O)[nH]c(=S)[nH]c2[nH]c1=O | 75.3% (inactive) and 96.3% (inactive)
CCC(=C(c1ccc(OCCN2CCCCC2)cc1)c1ccc(OCCN2CCCCC2)cc1)c1ccc(Cl)cc1 | -62.4% (active)
COc1cccc(-c2nc3sccn3c2-c2ccnc(NCCCNS(=O)(=O)c3ccc(C(F)(F)F)cc3)c2)c1 | 47.8% (inactive)
CC(C)OC(=O)N1CCOCC1 | 116% (inactive)
C#Cc1cccc(NC(=O)Nc2ccc(NC(=O)CCl)cc2)c1 | 0.172% [8.25 µM] (active)
Oc1ccc(CN2CCC(N3CCCCC3)CC2)c2cccnc12 | 28.2% (inactive)
O=C1CC2(O)CSc3nc(=O)cc(n32)N1 (centres undefined) | 100% (inactive)
c1ccc(CNc2nc(Nc3ccc(-c4nc5ccccc5[nH]4)cc3)c3cn[nH]c3n2)cc1 | -4.71% (active)
O=C1Nc2ccccc2[C@]12CC(c1ccccc1)=NN2 | -15.8% (active)
CCN(CC)CCC(=O)c1cccc2ccccc12 | 102% (inactive)
